B1: Caulobacter ParB omega fusion; a variant is named by its letters at X, in order, B8GW30 (parent)
chain: MESVVVGEPGMSEGRRGLGRGLSALLGEVDAAPAQAPGEQLGGSREAPIEILQRNPDQPRRTFREEDLEDLSNSIREKGVLQPILVRPSPDTAGEYQIVAGERAWRAAQRAGLKTVPIMVRELDDLAVLEIGIIENVQRADLNVLEEALSYKVLMEKFERTQENIAQTIGKSXSHVANXMRLLXLPDEVQSYLVSGELTAXHARAIAAAADPVALAKQIIEGGLSVRETEALARKAPNLSAGKSKGGRPPRVKDTDTQALESDLSSVLGLDVSIDHRGSTGTLTITYATLEQLDDLCNRLTRGI

In all, about 81,000 sequences were measured (“one-hybrid fitness for binding parS DNA”: median about -0.17, highest 2% from about 0.51 on). This excerpt belongs to a sample that is enriched for the highest values.

In the assay the parent is B1. The assay can be described thus: one-hybrid fitness for binding parS DNA (scaled: cognate 1, non-cognate 0); higher = stronger binding. The conditions noted are these: with parS DNA site. The method in brief: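 On M9-minus-histidine containing 0.1 mM IPTG and 5 mM 3-AT, E. coli USO cells with a HIS3 reporter, site 19 bp from the promoter, grew 48 hours at 37°C to select Caulobacter ParB libraries randomised at four specificity codons. Plasmids from before and after were Illumina-sequenced, with three replicate libraries pooled and variants under 10 reads left out. Fitness is the log change in variant-to-wild-type read ratio, rescaled against cognate and non-cognate.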
As for CPAM, the “one-hybrid fitness for binding parS DNA” value was at most 0.2.
As for QILY, the figure is at most 0.2.
Turning to QADE, the “one-hybrid fitness for binding parS DNA” value was at most 0.2.
As for CSLA, the “one-hybrid fitness for binding parS DNA” value was at most 0.2.
The same measure for RAKM: 0.448; for RAKC: 0.91.
Turning to RAKR, the “one-hybrid fitness for binding parS DNA” value is at most 0.2.
RAVP: the “one-hybrid fitness for binding parS DNA” value was at most 0.2.
As to RAVN, the “one-hybrid fitness for binding parS DNA” value was 0.388.
As for RAVC, the figure is 0.851; as for CAPG, at most 0.2; as for TVAL, at most 0.2.
The same measure for SDKW: at most 0.2; for FVSL: at most 0.2; for KQRR: at most 0.2.
Turning to IVGT, the “one-hybrid fitness for binding parS DNA” value is at most 0.2.
The same measure for LIKM: at most 0.2; for INCG: at most 0.2; for RTKP: at most 0.2.
As for RTVT, the figure is 0.879; as for RTVK, at most 0.2.
Consider RTKT, for which the “one-hybrid fitness for binding parS DNA” value is 0.74.
In the case of RTKQ, the “one-hybrid fitness for binding parS DNA” value was at most 0.2.
As for RTVQ, the figure is at most 0.2; as for SPTS, at most 0.2; as for AAYI, at most 0.2.
As for AFVR, the figure is at most 0.2; as for SQAR, at most 0.2.
Take QSAW: the “one-hybrid fitness for binding parS DNA” value is at most 0.2.
The same measure for DFKC: at most 0.2; for NFVC: at most 0.2; for NFKC: at most 0.2.
As for RFVC, the figure is 0.753; as for RFKC, 0.991; as for DFVC, at most 0.2.
With ARWW, the “one-hybrid fitness for binding parS DNA” value turned out to be 0.23.
The same measure for ICDS: at most 0.2; for HSSC: at most 0.2; for IVSG: 0.263.
As to STPM, the “one-hybrid fitness for binding parS DNA” value was at most 0.2.
As for SILY, the figure is at most 0.2; as for RTAT, 0.918; as for RTFM, 0.334.
As for RTAR, the figure is at most 0.2.
The same measure for RTAQ: at most 0.2.
For RTFQ, the “one-hybrid fitness for binding parS DNA” value was 0.26.
The same measure for RTFT: 0.911.
Consider EICA, for which the “one-hybrid fitness for binding parS DNA” value was at most 0.2.
As for RNHW, the figure is at most 0.2; as for GQRT, at most 0.2.
With LGMH, the “one-hybrid fitness for binding parS DNA” value was at most 0.2.
QVAS: the “one-hybrid fitness for binding parS DNA” value was at most 0.2.
Take REAA: the “one-hybrid fitness for binding parS DNA” value was at most 0.2.
The same measure for RNAA: 0.456.
As for RMFA, the figure is 0.61; as for RMAA, 0.59; as for RGFA, 0.215.
Regarding NNVS, the “one-hybrid fitness for binding parS DNA” value is at most 0.2.
In the case of HPRW, the “one-hybrid fitness for binding parS DNA” value is at most 0.2.
With RKGE, the “one-hybrid fitness for binding parS DNA” value was at most 0.2.
As for RILP, the figure is at most 0.2.
For the variant RIHD, the “one-hybrid fitness for binding parS DNA” value is at most 0.2.
The same measure for RIRP: at most 0.2; for RILH: at most 0.2; for RIWD: at most 0.2.
In the case of RILS, the “one-hybrid fitness for binding parS DNA” value came to 1.04.
The same measure for RIWP: 0.223; for RIRD: at most 0.2; for RIRS: 0.874.
The same measure for RIWS: 1.05; for RIHN: 0.463; for RIHS: 0.97.
As for YILC, the figure is at most 0.2.
Turning to NTNE, the “one-hybrid fitness for binding parS DNA” value is at most 0.2.
Take HGYW: the “one-hybrid fitness for binding parS DNA” value was at most 0.2.
The same measure for PCLT: at most 0.2; for RIYN: 0.476; for RIYS: 1.07.
As for RIYH, the figure is at most 0.2.
As for VRVS, the figure is at most 0.2.
Take VYCV: the “one-hybrid fitness for binding parS DNA” value was at most 0.2.
Consider VANG, for which the “one-hybrid fitness for binding parS DNA” value is at most 0.2.
As for RVVT, the figure is 0.795.
As for RVKD, the figure is at most 0.2; as for RVKT, 0.761.
As for RVVH, the figure is at most 0.2; as for RVVP, at most 0.2.
In the case of RVKN, the “one-hybrid fitness for binding parS DNA” value worked out at 0.46.
As for SDSY, the figure is at most 0.2; as for RRMV, at most 0.2; as for RDHG, at most 0.2.
As to RCHG, the “one-hybrid fitness for binding parS DNA” value turned out to be 0.994.
Regarding RIHY, the “one-hybrid fitness for binding parS DNA” value worked out at 0.461.
As for RPHG, the figure is at most 0.2.
As for RSHG, the figure is 1; as for RSHQ, at most 0.2.
As for RIHF, the figure is at most 0.2; as for RIHG, 1.02; as for RLHQ, at most 0.2.
As for REHG, the “one-hybrid fitness for binding parS DNA” value amounted to 0.236.
For the variant RLHG, the “one-hybrid fitness for binding parS DNA” value stood at 1.01.
The same measure for RLHM: 0.321.
For the variant CRRT, the “one-hybrid fitness for binding parS DNA” value is at most 0.2.
As for TFGN, the figure is at most 0.2; as for FDPG, at most 0.2; as for QNIS, at most 0.2.
On to FWAR, for which the “one-hybrid fitness for binding parS DNA” value was at most 0.2.
TTPY: the “one-hybrid fitness for binding parS DNA” value is at most 0.2.
The same measure for NYDR: at most 0.2.
As for DKHC, the figure is at most 0.2.
As for YHHS, the figure is at most 0.2.
Turning to RHQT, the “one-hybrid fitness for binding parS DNA” value was determined as 0.853.
As for RHQK, the figure is at most 0.2; as for RHSY, 0.41.
As for RHGT, the figure is 0.832; as for RHCN, 0.381; as for RHST, 0.854.
With RHCD, the “one-hybrid fitness for binding parS DNA” value was at most 0.2.
As for RHGF, the figure is at most 0.2; as for RHSF, at most 0.2.
The same measure for RHQF: at most 0.2; for RHGM: 0.232.
As for RHCT, the figure is 0.766; as for WKSA, at most 0.2.
With NGKG, the “one-hybrid fitness for binding parS DNA” value was at most 0.2.
MLAT: the “one-hybrid fitness for binding parS DNA” value was at most 0.2.
The same measure for AQPR: at most 0.2; for VSSM: at most 0.2.
The same measure for GPRN: at most 0.2.
As for MTAN, the figure is at most 0.2; as for FTMR, at most 0.2; as for TSLA, at most 0.2.
Regarding VLVS, the “one-hybrid fitness for binding parS DNA” value was at most 0.2.
As for TYKP, the figure is at most 0.2.
The same measure for SNHT: at most 0.2; for RHRY: 0.473.
Turning to RHRM, the “one-hybrid fitness for binding parS DNA” value worked out at 0.277.
The same measure for RHYT: 0.806; for RHYN: 0.448.
As for RHYK, the figure is at most 0.2; as for RHWT, 0.692; as for RHWK, at most 0.2.
As for RHRT, the figure is 0.788.
As to RHWR, the “one-hybrid fitness for binding parS DNA” value is at most 0.2.
As for ITCG, the figure is at most 0.2.
LTNS: the “one-hybrid fitness for binding parS DNA” value is at most 0.2.
The same measure for TGVT: at most 0.2; for VSLW: at most 0.2.
As for SSDD, the figure is at most 0.2; as for RLIC, 0.938; as for RLIQ, at most 0.2.
Consider RLIF, for which the “one-hybrid fitness for binding parS DNA” value is at most 0.2.
On to RLPR, for which the “one-hybrid fitness for binding parS DNA” value was at most 0.2.
Regarding RLPC, the “one-hybrid fitness for binding parS DNA” value amounted to 0.681.
As for RLPF, the figure is at most 0.2; as for SDVC, at most 0.2.
Take QSHD: the “one-hybrid fitness for binding parS DNA” value was at most 0.2.
RMDA: the “one-hybrid fitness for binding parS DNA” value turned out to be 0.572.
The same measure for RMNA: 0.606.
Take SISG: the “one-hybrid fitness for binding parS DNA” value was at most 0.2.
For the variant RVSP, the “one-hybrid fitness for binding parS DNA” value was at most 0.2.
For RVHS, the “one-hybrid fitness for binding parS DNA” value came out at 0.972.
As for RVSS, the figure is 0.975.
The same measure for RVQS: 0.989; for RVGH: at most 0.2; for RVHN: 0.425.
The same measure for RVSN: 0.426; for RVHH: 0.235.
As for RVQD, the “one-hybrid fitness for binding parS DNA” value was at most 0.2.
As for RVGP, the figure is at most 0.2.
As for RVGS, the figure is 0.954.
Regarding RVQH, the “one-hybrid fitness for binding parS DNA” value is 0.223.
The same measure for IMHT: at most 0.2; for WTRR: at most 0.2; for ISNF: at most 0.2.
As for FYDL, the figure is at most 0.2; as for IAGR, at most 0.2; as for TAIN, at most 0.2.
The same measure for RVYH: 0.263; for RVRN: 0.409.
Take RVRD: the “one-hybrid fitness for binding parS DNA” value is at most 0.2.
The same measure for RVWS: 1.05.
As for RVCS, the figure is 1.03; as for RVWD, 0.212; as for RVWN, 0.478.
As for RVCD, the figure is at most 0.2; as for RVRS, 0.895.
For RVCH, the “one-hybrid fitness for binding parS DNA” value was at most 0.2.
For RVYD, the “one-hybrid fitness for binding parS DNA” value came out at 0.216.
As for RVYS, the “one-hybrid fitness for binding parS DNA” value was found to be 1.04.
As to MMSR, the “one-hybrid fitness for binding parS DNA” value was at most 0.2.
As for MHFY, the figure is at most 0.2; as for QASI, at most 0.2; as for TREC, at most 0.2.
As for PYKT, the figure is at most 0.2.

The values above are taken from a collection of fitness landscapes (doi:10.1016/j.celrep.2020.107928).
